Measured values published in PubChem BioAssay (NCATS).
Where “and” joins values, the source holds several entries; their conditions need not be identical. Equal entries are not always repeated. Records with an inconclusive call do not appear. Calls of active or inactive are those of the source. The call rests on the fitted dose curve; in most records, active means well fitted curve in the direction sought with a large enough effect; inconclusive means small, poorly fitted or top-dose-only effect, or another doubt; inactive means no such curve, though single readings can be large; an effect the other way counts as inactive or inconclusive.

What was measured:
[1] = P-glycoprotein substrates identified in KB-8-5-11 adenocarcinoma cell line, qHTS therapeutic library screen (AID 1346987); further: nearly all actives have a fitted effect of over 65% in size; further: potency means the concentration at half of the fitted maximal effect
Procedure, shortened: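 Human cervical adenocarcinoma KB-8-5-11 cells, selected in colchicine to over-express P-gp and assayed without it, were exposed for 72 h to titrated compounds. An ATP-based luminescent viability signal gave AC50.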

[2] = qHTS of pediatric cancer cell lines to identify multiple opportunities for drug repurposing: Primary screen for DAOY cells (AID 1347090); further: nearly all actives have a fitted effect of over 55% in size; further: potency means the concentration at half of the fitted maximal effect
Procedure, shortened: (§1)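 Viability measured as metabolically active cells via CellTiter-Glo luminescence following 48 hours of compound exposure, 11-point dilutions in confirmatory testing. 500-1,000 cells/well plated 5 hours before dosing; controls were DMSO and 2.3 µM bortezomib.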

[3] = qHTS of pediatric cancer cell lines to identify multiple opportunities for drug repurposing: Primary screen for A673 cells (AID 1347092); further: nearly all actives have a fitted effect of over 45% in size; further: potency means the concentration at half of the fitted maximal effect
Procedure, shortened: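 A673 cells (500-1,000 cells/well in growth media) were pre-incubated 5 h at 37 degrees C, then exposed to compounds for 48 h. Viability was read as CellTiter-Glo luminescence; concentration-response curves came directly from the primary screen.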

[4] = qHTS of pediatric cancer cell lines to identify multiple opportunities for drug repurposing: Primary screen for SK-N-MC cells (AID 1347093); further: potency means the concentration at half of the fitted maximal effect
Procedure, shortened: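 Metabolically active cells were quantified by ATP-dependent luminescence (CellTiter-Glo, 15 min at room temperature) following 48 h treatment. Cells had been plated at 500-1,000 per well and settled for 5 h beforehand.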

[5] = qHTS of pediatric cancer cell lines to identify multiple opportunities for drug repurposing: Primary screen for BT-37 cells (AID 1347094); further: potency means the concentration at half of the fitted maximal effect
Procedure, shortened: (§2)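 Cells seeded at 500-1,000 cells/well in growth media, rested 5 hours at 37 degrees C, 5% CO2, then dosed; MIPE compounds at 11-point (from 0.78 nM) and NPC at 8-point (from 0.59 nM) final concentrations. Viability by CellTiter-Glo luminescence after 48 hours.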

[6] = qHTS of pediatric cancer cell lines to identify multiple opportunities for drug repurposing: Primary screen for NB-EBc1 cells (AID 1347095); further: potency means the concentration at half of the fitted maximal effect
Procedure, shortened: as §2

[7] = qHTS of pediatric cancer cell lines to identify multiple opportunities for drug repurposing: Primary screen for U-2 OS cells (AID 1347096); further: nearly all actives have a fitted effect of over 50% in size; further: potency means the concentration at half of the fitted maximal effect
Procedure, shortened: (§3)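 Viability after 48 h compound treatment at 37C, 500-1,000 cells/well, read as ATP luminescence with CellTiter-Glo. Primary screens used 11-point (MIPE, 0.78 nM-46 µM) or 8-point (NPC, 0.59 nM-46 µM) final concentrations; follow-up screens used 11-point dilutions.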

[8] = qHTS of pediatric cancer cell lines to identify multiple opportunities for drug repurposing: Primary screen for SK-N-SH cells (AID 1347098); further: nearly all actives have a fitted effect of over 65% in size; further: potency means the concentration at half of the fitted maximal effect
Procedure, shortened: (§4)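 Cells (500-1,000/well) rested 5 h, then received compounds for 48 h; metabolically active cells were measured by CellTiter-Glo luminescence. Final concentrations spanned up to 46 µM (MIPE, 11-point) or 0.59 nM-46 µM (NPC, 8-point) in primary screens, 11-point in follow-ups.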

[9] = qHTS of pediatric cancer cell lines to identify multiple opportunities for drug repurposing: Primary screen for NB1643 cells (AID 1347099); further: nearly all actives have a fitted effect of over 50% in size; further: potency means the concentration at half of the fitted maximal effect
Procedure, shortened: as §2

[10] = qHTS of pediatric cancer cell lines to identify multiple opportunities for drug repurposing: Primary screen for LAN-5 cells (AID 1347100); further: potency means the concentration at half of the fitted maximal effect
Procedure, shortened: as §3

[11] = qHTS of pediatric cancer cell lines to identify multiple opportunities for drug repurposing: Primary screen for BT-12 cells (AID 1347101); further: nearly all actives have a fitted effect of over 25% in size; further: potency means the concentration at half of the fitted maximal effect
Procedure, shortened: as §4

[12] = qHTS of pediatric cancer cell lines to identify multiple opportunities for drug repurposing: Primary screen for Rh18 cells (AID 1347102); further: nearly all actives have a fitted effect of over 65% in size; further: potency means the concentration at half of the fitted maximal effect
Procedure, shortened: as §3

[13] = qHTS of pediatric cancer cell lines to identify multiple opportunities for drug repurposing: Primary screen for SJ-GBM2 cells (AID 1347091); further: potency means the concentration at half of the fitted maximal effect
Procedure, shortened: as §1

[14] = qHTS of pediatric cancer cell lines to identify multiple opportunities for drug repurposing: Primary screen for Saos-2 cells (AID 1347097); further: nearly all actives have a fitted effect of over 40% in size; further: potency means the concentration at half of the fitted maximal effect
Procedure, shortened: as §2

[15] = NS1 protein of Zika virus - qHTS assay to identify small molecule inhibitors in human HEK 293 cells (AID 1347053); further: series mostly up to about 46 µM; nearly all actives have a fitted effect of over 55% in size
Procedure, shortened: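 Readout was TR-FRET using paired anti-NS1 antibodies after 24 h infection of HEK 293 cells with ZIKV MR766 (MOI = 0.5). Compound preceded virus by 1 h; reduced signal reflects lower NS1 expression.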

[16] = qHTS of pediatric cancer cell lines to identify multiple opportunities for drug repurposing: Primary screen for TC32 cells (AID 1347089); further: nearly all actives have a fitted effect of over 60% in size
Procedure, shortened: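 Luminescent CellTiter-Glo read-out of metabolically active TC32 cells after 48 h compound exposure. Primary: MIPE 11-point, 0.78 nM–46 µM; NPC 8-point, 0.59 nM–46 µM. Confirmatory: 11-point dilutions.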

| SMILES | Potency [1] | Potency [2] | Potency [3] | Potency [4] | Potency [5] | Potency [6] | Potency [7] | Potency [8] | Potency [9] | Potency [10] | Potency [11] | Potency [12] | Potency [13] | Potency [14] | Potency [15] | Potency [16] |
| --- | --- | --- | --- | --- | --- | --- | --- | --- | --- | --- | --- | --- | --- | --- | --- | --- |
| O=C(C=CC#Cc1cccc(NS(=O)(=O)c2ccccc2)c1)NO | 4.69 µM (active) | 2.96 µM (active) | 1.48 µM (active) | 0.59 µM (active) | 4.85 µM (active) | 0.833 µM (active) | 2.96 µM (active) | 3.41 µM (active) | 1.18 µM (active) | 1.18 µM (active) | 7.69 µM (active) | 1.66 µM (active) |  |  |  |  |
| COc1cc2c(cc1OC)[C@@H]1C(=O)c3ccc4c(c3O[C@@H]1CO2)C=CC(C)(C)O4 | 5.17 µM (active) | 0.0743 µM (active) | 0.0743 µM (active) | 0.148 µM (active) |  | 10.5 µM (active) | inactive |  | 3.32 µM (active) | 18.7 µM (active) | 0.0273 µM (active) | inactive | 18.7 µM (active) | 13.2 µM (active) |  |  |
| Nc1ccn(C[C@@H](CO)OCP(=O)(O)O)c(=O)n1 |  | inactive | inactive | inactive |  | inactive | inactive | inactive | inactive | inactive | inactive | inactive | inactive | inactive | inactive | inactive |
| COc1cc(C)c(Sc2cnc(NC(=O)c3ccc(CNC(C)C(C)(C)C)cc3)s2)cc1C(=O)N1CCN(C(C)=O)CC1 (stereo not drawn) | inactive | 18.7 µM (active) | 2.35 µM (active) | 2.09 µM (active) | 7.69 µM (active) | 0.743 µM (active) | inactive | 4.82 µM (active) | 3.72 µM (active) | 1.66 µM (active) | 19.3 µM (active) | 14.8 µM (active) | 4.69 µM (active) | inactive |  |  |
| CN(C)CCN1C(=O)c2cccc3cc(N)cc(c23)C1=O | 14.8 µM (active) | 23.5 µM (active) | 14.8 µM (active) |  | 6.85 µM (active) | 1.87 µM (active) |  | 21.5 µM (active) | 18.7 µM (active) | 2.96 µM (active) | 21.7 µM (active) |  |  |  |  |  |
| Oc1ccc([C@@H]2Oc3ccc(O)cc3[C@@H]3CCC[C@@H]32)cc1 | 5.9 µM (active) and 5.8 µM (active) |  | 9.35 µM (active) | 4.18 µM (active) |  | 7.43 µM (active) | inactive | 24.1 µM (active) | 16.6 µM (active) | 10.5 µM (active) | 24.3 µM (active) |  | 13.2 µM (active) | 6.62 µM (active) |  |  |
| CC(C)NC[C@@H](C(=O)N1CCN(c2ncnc3c2[C@H](C)C[C@H]3O)CC1)c1ccc(Cl)cc1 | inactive | 5.9 µM (active) | 11.8 µM (active) | 0.132 µM (active) |  | 0.833 µM (active) |  | 12.1 µM (active) | 3.32 µM (active) | 2.96 µM (active) | 24.3 µM (active) | 5.9 µM (active) | 3.32 µM (active) | 6.62 µM (active) |  |  |
| CCCNC(=O)[C@H]1O[C@H]1C(=O)N[C@H](C(=O)N1CCC[C@@H]1C(=O)OC)C(C)CC (stereo partly drawn) | inactive |  | 2.35 µM (active) | 2.64 µM (active) | 17.2 µM (active) |  |  |  | 9.35 µM (active) | 10.5 µM (active) |  | 14.8 µM (active) | 23.5 µM (active) | 2.96 µM (active) |  |  |
| C[N+]1(C)[C@@H]2C[C@@H](OC(=O)C(O)(c3cccs3)c3cccs3)C[C@H]1[C@@H]1O[C@@H]12 | inactive | inactive | inactive | inactive | inactive | inactive | inactive | inactive | inactive | inactive | inactive | inactive | inactive | inactive |  |  |
| O=C1CSC(=O)N1C(CCc1ccncc1)COc1ccc(-c2cccc([N+](=O)[O-])c2)cc1 (stereo not drawn) | inactive | 7.43 µM (active) | 7.43 µM (active) | 10.5 µM (active) | 15.3 µM (active) | 18.7 µM (active) | inactive | 4.82 µM (active) |  | 14.8 µM (active) | 6.85 µM (active) | inactive |  | inactive |  |  |
| O=c1ccn([C@@H]2O[C@H](CO)[C@H](O)[C@@H]2F)c(=O)[nH]1 | inactive | inactive | 23.5 µM (active) | 8.33 µM (active) | inactive | inactive | inactive | 9.61 µM (active) | inactive | inactive | inactive | inactive | inactive | inactive |  |  |
